p97 ATPase inh: inhibitors of human p97 ATPase, primary screen, biochemical; AID 1481, 2009; Transitional endoplasmic reticulum ATPase (Homo sapiens), P55072; hit rate 0.42% among 220,000; inhibition, % at 8 µM; recombinant p97 ATPase, Kinase-Glo ATP luminescence, 3 h; in the data active means inhibition above about 15%
SUMO HTRF inh: inhibitors of in vitro SUMOylation cascade, primary screen, biochemical, HTRF, uHTS; inhibition, % at 35 µM; hit rate 0.36% among 290,000; SUMO-conjugating enzyme UBC9 (Homo sapiens), P63279; HTRF SUMOylation assay, SAE1/SAE2 + UBC9; in the data active means inhibition above about 50%, passing the limit was not always enough
PKD1 inh: inhibitors of human PKD1 kinase, biochemical, fluorescence polarization; Serine/threonine-protein kinase D1 (Homo sapiens), Q15139; PKD1 kinase fluorescence polarization assay; inhibition, % (test concentration not listed); hit rate 0.056% among 200,000; in the data active means inhibition above about 50%
FAS TE block: FAS thioesterase domain inhibitors, primary screen, biochemical, fluorescence intensity, uHTS; AID 602261, 2012; recombinant FAS-TE, OMFH fluorogenic substrate, fluorescence endpoint; Fatty acid synthase (Homo sapiens), P49327; inhibition, % at 15 µM; hit rate 0.67% among 360,000;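 active means compounds whose normalised, plate-corrected inhibition of enzyme fluorescence in the single-dose primary screen is 50% or more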
Furin inh: human furin inhibitors, primary screen, biochemical, fluorescence intensity; P09958; purified furin, fluorogenic substrate cleavage; inhibition, % at 20 µM or 30 µM; hit rate 0.061% among 220,000; AID 463115, 2010; in the data active means inhibition above about 25%
Target sequence (P09958 108-714 limits assumed): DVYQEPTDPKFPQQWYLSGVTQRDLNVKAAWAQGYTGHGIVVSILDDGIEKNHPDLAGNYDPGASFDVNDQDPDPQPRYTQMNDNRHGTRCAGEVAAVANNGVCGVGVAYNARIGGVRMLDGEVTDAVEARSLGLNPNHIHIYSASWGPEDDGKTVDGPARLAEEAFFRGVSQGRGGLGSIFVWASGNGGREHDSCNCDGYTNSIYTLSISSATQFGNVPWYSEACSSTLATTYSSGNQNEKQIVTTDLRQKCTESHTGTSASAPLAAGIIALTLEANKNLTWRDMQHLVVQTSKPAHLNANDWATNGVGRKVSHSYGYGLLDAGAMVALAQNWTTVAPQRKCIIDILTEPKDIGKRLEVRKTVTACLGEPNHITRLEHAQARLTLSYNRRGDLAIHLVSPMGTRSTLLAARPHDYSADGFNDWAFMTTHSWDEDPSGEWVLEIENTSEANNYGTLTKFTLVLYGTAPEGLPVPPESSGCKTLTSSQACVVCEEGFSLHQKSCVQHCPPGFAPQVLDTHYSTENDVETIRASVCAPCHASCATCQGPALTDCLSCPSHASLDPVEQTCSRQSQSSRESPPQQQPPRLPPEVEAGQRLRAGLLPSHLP
DTT redox prof: compounds producing H2O2 with reducing agent – biochemical, NIH compound library profiling, artefact control for MLSCN library redox annotation, primary screen | DTT-dependent redox cycling H2O2, phenol red/HRP absorbance; 100% = 100 µM peroxide control, 0% = buffer | hit rate 0.03% among 200,000 | AID 878, 2007 | activation, % at 10 µM;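 active means activation of at least 50% relative to the plate's high and low controls in the primary single-dose screen; inactive means activation below 50%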;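 further: compound incubated with DTT at 0.8 mM final as the reducing agent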
p97 confirm: p97 ATPase inhibitors, retest, confirmation, biochemical. shares compounds with p97 ATPase inh. recombinant p97 ATPase, Kinase-Glo ATP luminescence. inhibition, % at 8 µM. hit rate 44% among 760. AID 1517, 2009;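 active means percent inhibition of p97 ATPase above a set limit, the primary screen's mean plus 3 SD, cut at about 15% in these data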
Numbers stand for hits. An excerpt weighted towards active compounds, which were near 1.2% of everything screened.

Results for N#CC1=C(SCC(=O)Nc2ccc(C(=O)O)cc2)NC(=O)CC1c1ccco1 (configuration not stated) ?
p97 ATPase inh: 16.9; SUMO HTRF inh: inactive; FAS TE block: inactive; Furin inh: inactive; p97 confirm: inactive

Results for O=S(=O)(Nc1ccc2c(c1)OCCO2)c1ccc(F)c(F)c1 ?
SUMO HTRF inh: inactive; FAS TE block: inactive

How did C(=N\Nc1nc2ccccc2[nH]1)/c1c[nH]c2ccccc12 do in these assays?
p97 ATPase inh: 15.1; SUMO HTRF inh: inactive; PKD1 inh: inactive; FAS TE block: inactive; Furin inh: inactive; DTT redox prof: inactive; p97 confirm: inactive

Results for O=C1NC(=O)/C(=C/c2cccc(O)c2)N1 ?
p97 ATPase inh: 19.1; SUMO HTRF inh: inactive; FAS TE block: inactive; Furin inh: inactive; p97 confirm: inactive

Results for CCN(CC)C(=O)c1ccc(COc2ccccc2Cl)cc1 ?
p97 ATPase inh: 15; SUMO HTRF inh: inactive; PKD1 inh: inactive; FAS TE block: inactive; Furin inh: inactive; DTT redox prof: inactive; p97 confirm: inactive

Results for CN(C)CCCn1c(N)c(C#N)c2nc3ccccc3nc21 ?
p97 ATPase inh: 31.7; SUMO HTRF inh: 103.3; FAS TE block: inactive; Furin inh: inactive; p97 confirm: inactive

Results for O=C(CCl)NNC(=O)c1c(O)c2ccccc2[nH]c1=O ?
p97 ATPase inh: 20.7; SUMO HTRF inh: inactive; FAS TE block: inactive; Furin inh: inactive; p97 confirm: 32.0

Results for Cc1cccn2c(=O)c3cc(C(=O)NC4CCCCC4C)n(C)c3nc12 (configuration not stated) ?
SUMO HTRF inh: inactive; FAS TE block: inactive

How did COc1ccccc1C(=O)NCC(=O)N/N=C/c1ccncc1 do in these assays?
p97 ATPase inh: 16.2; SUMO HTRF inh: inactive; PKD1 inh: inactive; FAS TE block: inactive; Furin inh: inactive; DTT redox prof: inactive; p97 confirm: inactive

Results for Cc1c(C(=O)NCCSCc2ccccc2Cl)cccc1[N+](=O)[O-] ?
p97 ATPase inh: inactive; SUMO HTRF inh: inactive; PKD1 inh: inactive; FAS TE block: inactive; Furin inh: inactive; DTT redox prof: inactive

What do the screens show for `COc1cccc(-c2cc(N3C(=O)Nc4ccccc4N3O)n[nH]2)c1`?
p97 ATPase inh: inactive; SUMO HTRF inh: inactive; PKD1 inh: inactive; FAS TE block: inactive; Furin inh: inactive; DTT redox prof: inactive

Results for NC(=O)c1cccc(-c2ccnc3c2CC(C(=O)NCc2cccc(Cl)c2)O3)c1 (configuration not stated) ?
FAS TE block: inactive

Results for Cc1cc2c(N)cccc2nn1 ?
p97 ATPase inh: 32; SUMO HTRF inh: inactive; PKD1 inh: inactive; FAS TE block: inactive; Furin inh: inactive; DTT redox prof: inactive; p97 confirm: inactive

What do the screens show for `COc1ccccc1NC(=O)c1ccc2c(c1)N(CC(=O)NC(C)C)C(=O)C(C)(C)O2`?
SUMO HTRF inh: inactive; FAS TE block: inactive

What do the screens show for `O=C1C(Cc2ccccc2)Nc2ncnc(N3CCN(c4ccccc4)CC3)c2N1Cc1ccccc1` (configuration not stated)?
FAS TE block: inactive

What do the screens show for `O=C(CCl)Nc1cccc(-c2cnc3ccccc3n2)c1`?
p97 ATPase inh: 17.9; SUMO HTRF inh: inactive; PKD1 inh: inactive; FAS TE block: inactive; Furin inh: inactive; DTT redox prof: inactive; p97 confirm: 34.7

How did CN(C)CCN1CCN(C(c2cc3ccccc3o2)c2nnnn2C(C)(C)C)CC1 (configuration not stated) do in these assays?
FAS TE block: inactive

What do the screens show for `O=C1/C(=C/c2cccs2)SC(=S)N1NS(=O)(=O)c1ccccc1`?
p97 ATPase inh: inactive; SUMO HTRF inh: inactive; FAS TE block: inactive; Furin inh: inactive

How did COc1ccc(C(c2c(C)[nH]n(C(N)=S)c2=O)C(C#N)C#N)cc1 (configuration not stated) do in these assays?
p97 ATPase inh: inactive; SUMO HTRF inh: inactive; PKD1 inh: inactive; FAS TE block: inactive; Furin inh: inactive; DTT redox prof: inactive

Results for O=C(N/N=C/c1coc2ccccc2c1=O)c1cc(O)cc(O)c1 ?
p97 ATPase inh: 30.4; SUMO HTRF inh: inactive; PKD1 inh: inactive; FAS TE block: inactive; Furin inh: inactive; DTT redox prof: inactive; p97 confirm: 32.9

What do the screens show for `CCCC(=O)Nc1cc2c(cc1C(=O)c1ccccc1)OCCO2`?
p97 ATPase inh: inactive; SUMO HTRF inh: inactive; PKD1 inh: inactive; FAS TE block: inactive; Furin inh: inactive; DTT redox prof: inactive

What do the screens show for `CC(=O)NC1CC2CCCC(C1)N2C(=O)Nc1cccc(C(C)=O)c1` (configuration not stated)?
FAS TE block: inactive

Results for C[C@H](CO)N1C[C@H](C)[C@@H](CN(C)C(=O)Nc2ccccc2)Oc2c(NC(=O)Nc3ccccc3)cccc2C1=O ?
FAS TE block: inactive

How did Cc1ccc(NC(=O)Nc2ccc(F)c(Cl)c2)cc1 do in these assays?
p97 ATPase inh: inactive; SUMO HTRF inh: inactive; PKD1 inh: inactive; FAS TE block: inactive; Furin inh: inactive; DTT redox prof: inactive

What do the screens show for `O=C(Nc1ccc2nc(-c3cccs3)[nH]c2c1)c1cccs1`?
p97 ATPase inh: 15.2; SUMO HTRF inh: inactive; PKD1 inh: inactive; FAS TE block: inactive; Furin inh: inactive; DTT redox prof: inactive; p97 confirm: 19.3

Results for O=C(N/N=C/C=C\c1ccco1)c1ccccn1 ?
p97 ATPase inh: inactive; SUMO HTRF inh: inactive; FAS TE block: inactive; Furin inh: inactive

Results for O=c1cc(CCl)[nH]c2nc3ccccc3n12 ?
p97 ATPase inh: 38; SUMO HTRF inh: inactive; FAS TE block: inactive; Furin inh: inactive; p97 confirm: 38

Results for Cn1nnnc1Sc1ncnc2scc(-c3ccsc3)c12 ?
FAS TE block: inactive

How did O=C1OC(=O)C2C1[C@@H]1CC[C@H]2O1 (some centres not stated) do in these assays?
p97 ATPase inh: 16; SUMO HTRF inh: inactive; PKD1 inh: inactive; FAS TE block: inactive; Furin inh: inactive; DTT redox prof: inactive; p97 confirm: inactive

Results for C[C@H](c1ccccc1)N1C[C@@H](COCc2ccccc2)Oc2cc(N3CCC[C@H]3CO)ccc2S1(=O)=O ?
FAS TE block: inactive

Results for CC1CCCN(CCCNC(=O)c2ccc(N3CCCC3=O)cc2)C1 (configuration not stated) ?
FAS TE block: inactive

Results for COc1ccc(-c2cc(=O)n(CCC#N)[nH]2)cc1 ?
p97 ATPase inh: 24.9; SUMO HTRF inh: inactive; PKD1 inh: inactive; FAS TE block: inactive; Furin inh: inactive; DTT redox prof: inactive; p97 confirm: inactive

Screens deposited in PubChem BioAssay by several laboratories.
